Measurements taken from PubChem BioAssay.
Values joined by “and” are separate entries in the source; they are usually repeats but may differ in a detail not shown here. Equal entries are not always repeated. Active and inactive are the calls of the source. Rule as the data show it, unless noted: active = inhibition above about 80%; inactive = the rest.

Legend:
[1] = growth inhibition, single agents and combos, UWB1.289, cell-based, BGB or cisplatin combos, synergistic combos for chromothripsis tumors (AID 1671456); details: UWB1.289 ovarian carcinoma cells, stronger effect = higher value;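 also: cells exposed to compound for four days; 0% = vehicle DMSO and 100% = killing by high DMSO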
[2] = growth inhibition, single agents and combos, LFS_MB_2R, cell-based, cisplatin combos, synergistic combos for chromothripsis tumors (AID 1671457); details: LFS_MB_2R medulloblastoma cells, stronger effect = higher value;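 also: cells exposed to compound for four days before readout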
[3] = growth inhibition, MDA-MB-436, cell-based, BGB or cisplatin combos, synergistic combos for chromothripsis tumors (AID 1671458; call rule not given here;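 also: cells exposed for 96 hours; 0% = vehicle DMSO and 100% = killing by high DMSO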); details: MDA-MB-436 breast carcinoma growth inhibition, drug combinations, stronger effect = higher value
[4] = UWB1.289_BRCA1 ovarian cancer growth, cell-based, BGB or cisplatin combinations (AID 1671459); details: UWB1.289 BRCA1 ovarian carcinoma, drug combinations, stronger effect = higher value
[5] = drug combination toxicity in non-malignant astrocytes – cell-based, BGB or cisplatin IC20 combos, cytotoxicity control for chromothriptic childhood tumor combination screen (AID 1671460); details: Human astrocytes, viability inhibition, drug combinations, at 0.5 µM, stronger effect = higher value;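 also: cells exposed to compounds for 96 hours before viability readout; 0% = vehicle and 100% = killing control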
[6] = BT084 cell growth, single and combined drugs, ICGC_MB145, cisplatin and BGB IC40 combos (AID 1671461); details: BT084 medulloblastoma cells, drug combinations, stronger effect = higher value;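 also: cells exposed to drugs for 96 hours; 0% = vehicle DMSO and 100% = high DMSO full killing control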
[7] = RCMB18 cell growth, single agent and combined, cisplatin and BGB IC40 combos (AID 1671462); details: RCMB18 medulloblastoma cells, stronger effect = higher value;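 also: cells exposed to compound for four days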
[8] = CRL1545 cell growth, single agent and combined, cisplatin and BGB IC20 combos (AID 1671464); details: CRL1545 osteosarcoma cells, stronger effect = higher value;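 also: cells exposed to compound for 96 hours before readout; 0% = vehicle DMSO and 100% = high DMSO killing control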
[9] = tested on: F380Y; assay: BK channel mutant inhibitors and activators – cell-based, U2OS BacMam, thallium flux, beta subunits, selectivity assay, profiling panel (AID 1259406;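 active = thallium flux through the channel raised or lowered by more than 3 SD from vehicle-only wells, actives on both sides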;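 also: initial slope of Thallos dye fluorescence rise after thallium is added; log ratio against the mean of 0.3% DMSO vehicle wells on the same plate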); details: U2OS BacMam BK variants, at 30 µM
[10] = tested on: F380Y/beta1; assay: as above; details: U2OS BacMam BK variants, at 30 µM
[11] = measured here: inhibition with BGB combination, at 0.05 µM
[12] = measured here: inhibition with cisplatin combination, at 0.05 µM
[13] = measured here: combination with cisplatin, at 0.5 µM
[14] = measured here: combination with cisplatin, at 5 µM
[15] = measured here: BGB combination, at 0.5 µM
[16] = measured here: BGB combination, at 5 µM
[17] = measured here: cisplatin combination, at 0.5 µM
[18] = measured here: cisplatin combination, at 5 µM
[19] = BGB combination, concentration series, at 5 µM
[20] = cisplatin combination, concentration series, at 5 µM
[21] = measured here: combo with BGB IC20
[22] = measured here: combo with cisplatin IC20
[23] = cisplatin combination, at 0.5 µM
[24] = measured here: BGB IC40 combination 0.05 uM, at 0.05 µM
[25] = measured here: BGB IC40 combination, at 0.05 µM
[26] = measured here: with BGB IC20 combination, at 0.5 µM
[27] = measured here: with cisplatin IC20 combination, at 0.5 µM

## Nc1nc2c(ncn2CCC(CO)CO)c(=O)[nH]1
[1]; at 0.5 µM
  inhibition: -12.6% (inactive) and 3.48% (inactive)
[1]; [11]
  inhibition: -7.99% and -7.52%
[1]; [12]
  inhibition: -19.6% and -12.5%
[2]; at 0.5 µM
  inhibition: -3.59% (inactive) and -17% (inactive)
[2]; [13]
  inhibition: -6.24% and -17.7%
[2]; [14]
  inhibition: 9.1% and -63%
[3]; at 0.5 µM
  inhibition: -1.2% (inactive) and -23.3% (inactive)
[3]; [15]
  inhibition: 8.81% and -18.4%
[3]; [16]
  inhibition: 4.8% and -29%
[3]; [17]
  inhibition: -6.71% and -45.8%
[3]; [18]
  inhibition: 5.49% and -36%
[4]; [19]
  inhibition: -16.8% and -15.8%
[4]; at 0.5 µM
  inhibition: -10.2% (inactive) and 1.59% (inactive)
[4]; [20]
  inhibition: 4.16% and 10.4%
[5]
  inhibition: 6.25% (inactive) and 7.18% (inactive)
[5]; [21]
  inhibition: 34.9% and 5.65%
[5]; [22]
  inhibition: -9.35% and -4.75%
[6]; at 0.5 µM
  inhibition: 8.52% (inactive) and -29.3% (inactive)
[6]; [23]
  inhibition: -11.9% and -14.8%
[6]; cisplatin combination, at 5 µM
  inhibition: -3.68% and -10.8%
[6]; [24]
  inhibition: 45.4% and 1.15%
[6]; single agent, at 5 µM
  inhibition: -12.8% and -18.7%
[7]; at 0.5 µM
  inhibition: 0.33% (inactive) and -16.2% (inactive)
[7]; cisplatin combo, at 5 µM
  inhibition: 3.43% and -89.1%
[7]; [25]
  inhibition: 3.48% and 8.53%
[7]; [13]
  inhibition: -3.27% and -9.97%
[7]; single agent, at 5 µM
  inhibition: -16.9% and 37.5%
[8]; at 0.5 µM
  inhibition: -5.94% (inactive) and 9.73% (inactive)
[8]; [26]
  inhibition: -31% and 11.5%
[8]; [27]
  inhibition: 6.57% and 6.77%
[8]; single agent, at 0.05 µM
  inhibition: -14.4% and -21.2%
[8]; single agent, at 5 µM
  inhibition: -30.6% and 1.59%
[9]
  log fold change Tl+ flux: 0.0173 (inactive)
[10]
  log fold change Tl+ flux: -0.0111 (inactive)

## CNNCc1ccc(C(=O)NC(C)C)cc1
[1]; at 0.5 µM
  inhibition: 13% (inactive) and 7.15% (inactive)
[1]; [11]
  inhibition: 3.19% and 1.17%
[1]; [12]
  inhibition: 22.9% and 3.56%
[2]; at 0.5 µM
  inhibition: 14.1% (inactive) and 0.23% (inactive)
[2]; [13]
  inhibition: 6.63% and -1.71%
[2]; [14]
  inhibition: 15.9% and -32.2%
[3]; at 0.5 µM
  inhibition: 0.31% (inactive) and -0.08% (inactive)
[3]; [15]
  inhibition: 1.37% and 5.96%
[3]; [16]
  inhibition: -3.48% and 5.4%
[3]; [17]
  inhibition: 0.65% and -2.59%
[3]; [18]
  inhibition: -3.21% and 0.056%
[4]; [19]
  inhibition: -3.07% and 11.5%
[4]; at 0.5 µM
  inhibition: 8.92% (inactive) and 4.36% (inactive)
[4]; [20]
  inhibition: 2.73% and 5.28%
[5]
  inhibition: -1.46% (inactive) and -4.45% (inactive)
[5]; [21]
  inhibition: 4.04% and -5.12%
[5]; [22]
  inhibition: -5.05% and -7.38%
[6]; at 0.5 µM
  inhibition: 9.13% (inactive) and -8.81% (inactive)
[6]; [23]
  inhibition: -8.59% and 0.014%
[6]; cisplatin combination, at 5 µM
  inhibition: 13.7% and 11%
[6]; [24]
  inhibition: 8.15% and 2.42%
[6]; single agent, at 5 µM
  inhibition: -0.995% and -8.33%
[7]; at 0.5 µM
  inhibition: 5.59% (inactive) and 7.58% (inactive)
[7]; cisplatin combo, at 5 µM
  inhibition: 1.81% and -25.8%
[7]; [25]
  inhibition: -9.15% and -22.9%
[7]; [13]
  inhibition: 38.1% and 9.89%
[7]; single agent, at 5 µM
  inhibition: -25.5% and 7.57%
[8]; at 0.5 µM
  inhibition: -9.96% (inactive) and 0.27% (inactive)
[8]; [26]
  inhibition: -28.2% and -29.3%
[8]; [27]
  inhibition: -2.5% and 13.1%
[8]; single agent, at 0.05 µM
  inhibition: -6% and -6.52%
[8]; single agent, at 5 µM
  inhibition: -28.8% and -29%
[9]
  log fold change Tl+ flux: -0.0305 (inactive)
[10]
  log fold change Tl+ flux: 0.0168 (inactive)

## CC(=O)NS(=O)(=O)c1ccc(N)cc1
[9]
  log fold change Tl+ flux: -0.0156 (inactive)
[10]
  log fold change Tl+ flux: 0.00907 (inactive)

## O=NN(CCCl)C(=O)NCCCl
[1]; at 0.5 µM
  inhibition: -5.7% (inactive)
[1]; [11]
  inhibition: -21%
[1]; [12]
  inhibition: -12%
[2]; at 0.5 µM
  inhibition: -21.9% (inactive)
[2]; [13]
  inhibition: -14.5%
[2]; [14]
  inhibition: -18.3%
[3]; at 0.5 µM
  inhibition: -8.21% (inactive)
[3]; [15]
  inhibition: -10%
[3]; [16]
  inhibition: -8.63%
[3]; [17]
  inhibition: -2.04%
[3]; [18]
  inhibition: -6.22%
[4]; [19]
  inhibition: 3.47%
[4]; at 0.5 µM
  inhibition: -1.58% (inactive)
[4]; [20]
  inhibition: 19.3%
[5]
  inhibition: 12.8% (inactive)
[5]; [21]
  inhibition: 26.4%
[5]; [22]
  inhibition: 2.42%
[6]; at 0.5 µM
  inhibition: -12.6% (inactive)
[6]; [23]
  inhibition: -0.565%
[6]; cisplatin combination, at 5 µM
  inhibition: 5.72%
[6]; [24]
  inhibition: 22.3%
[6]; single agent, at 5 µM
  inhibition: 10.8%
[7]; at 0.5 µM
  inhibition: -5.05% (inactive)
[7]; cisplatin combo, at 5 µM
  inhibition: -0.239%
[7]; [25]
  inhibition: -34.5%
[7]; [13]
  inhibition: 22.9%
[7]; single agent, at 5 µM
  inhibition: -38.3%
[8]; at 0.5 µM
  inhibition: -14.2% (inactive)
[8]; [26]
  inhibition: -17.2%
[8]; [27]
  inhibition: -12.8%
